# Experimental data taken from PubChem BioAssay (NCATS).
# Inconclusive results are not listed. Entries that show only a call come without a potency. Active and inactive are the calls of the source. The call rests on the fitted dose curve.
# Assays:
# [1] = Primary qHTS for Huh7 cytotoxicity: counterscreen for inhibitors of MERS-S pseudotyped particle cell entry (AID 1479147); conditions: cell viability read-out; series mostly up to 57.1 µM
# [2] = Primary qHTS for inhibitors of MERS-S pseudo-typed particle cell entry (AID 1479149); conditions: MERS-S pseudotyped particle entry, luciferase; series mostly up to 57.1 µM; further: nearly all actives have a fitted effect of over 60% in size; further: potency means the concentration at half of the fitted maximal effect
# [3] = Primary qHTS for Vero E6 cytotoxicity: counterscreen for inhibitors of SARS-S pseudo-typed particle cell entry (AID 1479150); conditions: cell viability; series mostly up to 57.1 µM
compound,measurement,setting,value
COc1ccccc1OC(=O)Oc1ccccc1OC,Potency,[1],inactive
same,Potency,[2],inactive
same,Potency,[3],inactive
O=C1OC(c2ccc(O)cc2)(c2ccc(O)cc2)c2ccccc21,Potency,[1],inactive
same,Potency,[2],inactive
same,Potency,[3],inactive
CN(C)CC[C@@H](c1ccc(Cl)cc1)c1ccccn1,Potency,[1],inactive
same,Potency,[2],inactive
same,Potency,[3],inactive
NS(=O)(=O)c1cc(C(=O)O)c(NCc2ccco2)cc1Cl,Potency,[1],inactive
same,Potency,[2],inactive
same,Potency,[3],inactive
O=C(NC1CCN(CCc2c[nH]c3ccccc23)CC1)c1ccccc1,Potency,[1],inactive
same,Potency,[2],inactive
same,Potency,[3],inactive
NC(=O)Cc1cccc(C(=O)c2ccccc2)c1N,Potency,[1],inactive
same,Potency,[2],inactive
same,Potency,[3],inactive
COC(=O)C1=C(C)NC(C)=C(C(=O)OCCN2CCN(C(c3ccccc3)c3ccccc3)CC2)C1c1cccc([N+](=O)[O-])c1 (centres undefined),Potency,[1],inactive
same,Potency,[3],inactive
CCN(CC)CCOc1ccccc1C(=O)CCc1ccccc1,Potency,[1],inactive
same,Potency,[2],inactive
same,Potency,[3],inactive
Clc1ccc(C(Cn2ccnc2)OCc2ccsc2Cl)c(Cl)c1 (centres undefined),Potency,[1],inactive
same,Potency,[3],inactive
C(=C\c1ccccc1)/CN1CCN(C(c2ccccc2)c2ccccc2)CC1,Potency,[1],inactive
same,Potency,[2],inactive
same,Potency,[3],inactive
Nc1ccn(C2CO[C@H](CO)O2)c(=O)n1 (some centres undefined),Potency,[1],inactive
same,Potency,[2],inactive
same,Potency,[3],inactive
C/C=C(/C(=C/C)c1ccc(O)cc1)c1ccc(O)cc1,Potency,[1],inactive
same,Potency,[2],inactive
same,Potency,[3],inactive
CCN(CC)CCOC(=O)C1(c2ccccc2)CCCC1,Potency,[1],inactive
same,Potency,[3],inactive
CC(=O)[C@@]1(O)CC[C@H]2[C@@H]3C[C@H](C)C4=CC(=O)CC[C@]4(C)[C@H]3CC[C@@]21C,Potency,[1],inactive
same,Potency,[2],inactive
same,Potency,[3],inactive
C[C@H](O)C(=O)Nc1c(I)c(C(=O)NC(CO)CO)c(I)c(C(=O)NC(CO)CO)c1I,Potency,[1],inactive
same,Potency,[2],inactive
same,Potency,[3],inactive
CC1CC(=O)NN=C1c1ccc(NCC(C)(C)NCC(O)COc2cc(Cl)ccc2C#N)cc1 (centres undefined),Potency,[1],inactive
same,Potency,[2],inactive
same,Potency,[3],inactive
CCOCCOC(=O)/C=C/c1ccc(OC)cc1,Potency,[1],inactive
same,Potency,[2],inactive
same,Potency,[3],inactive
C=CCOc1cc(Cl)ccc1C(=O)NCCN(CC)CC,Potency,[1],inactive
same,Potency,[2],inactive
same,Potency,[3],inactive
c1ccc(CC2=NCCN2)cc1,Potency,[1],inactive
same,Potency,[2],inactive
same,Potency,[3],inactive
C/C=C/C(=O)N(CC)c1ccccc1C,Potency,[1],inactive
same,Potency,[2],inactive
same,Potency,[3],inactive
CCC1NC(=O)c2cc(S(N)(=O)=O)c(Cl)cc2N1 (centres undefined),Potency,[1],inactive
same,Potency,[2],inactive
same,Potency,[3],inactive
N#C/C(=C1/SC[C@@H](c2ccc(Cl)cc2Cl)S1)n1ccnc1,Potency,[1],inactive
same,Potency,[3],inactive
CCCC(=O)OC[C@@H](OC(=O)CCC)[C@@H](OC(=O)CCC)[C@H](Cn1c2nc(=O)[nH]c(=O)c-2nc2cc(C)c(C)cc21)OC(=O)CCC,Potency,[1],inactive
same,Potency,[2],inactive
same,Potency,[3],inactive
OCc1ccccc1O,Potency,[1],inactive
same,Potency,[2],inactive
same,Potency,[3],inactive
CCCCCCCCCCCCOS(=O)(=O)O,Potency,[1],inactive
same,Potency,[2],inactive
same,Potency,[3],inactive
O=c1[nH]c(=O)c2[nH]c(=O)[nH]c2[nH]1,outcome,[1],inactive [at 11.4 µM]
same,outcome,[2],inactive [at 11.4 µM]
same,outcome,[3],inactive [at 11.4 µM]
CCc1oc2ccccc2c1C(=O)c1cc(Br)c(O)c(Br)c1,Potency,[1],inactive
same,Potency,[2],inactive
same,Potency,[3],inactive
Cc1c(-c2ccccc2)oc2c(C(=O)OCCN3CCCCC3)cccc2c1=O,Potency,[1],inactive
same,Potency,[2],inactive
same,Potency,[3],inactive
CN1CCC(=C2c3ccccc3CCc3sccc32)CC1,Potency,[1],inactive
same,Potency,[2],10 µM (active)
same,Potency,[3],inactive
CCOC(CN1CCN(CC(C)C(=O)c2ccccc2)CC1)c1ccccc1 (centres undefined),Potency,[1],inactive
same,Potency,[2],inactive
same,Potency,[3],inactive
CCOC(=O)OC(C)OC1=C(C(=O)Nc2ccccn2)N(C)S(=O)(=O)c2ccccc21 (centres undefined),Potency,[1],inactive
same,Potency,[2],inactive
same,Potency,[3],inactive
CCCCCOc1ccccc1/C(=C\SC)n1ccnc1,Potency,[1],inactive
same,Potency,[3],inactive
CN(C)CCCOC1(Cc2ccccc2)CCCCCC1,Potency,[1],inactive
same,Potency,[2],inactive
same,Potency,[3],inactive
Cc1ncc(COP(=O)(O)O)c(C=O)c1O,Potency,[1],inactive
same,Potency,[2],inactive
same,Potency,[3],inactive
CN1[C@@H]2CC[C@H]1CC(OC(=O)c1c[nH]c3ccccc13)C2 (some centres undefined),Potency,[1],inactive
same,Potency,[3],inactive
COC1=C(OC)C(=O)C(CCCCCCCCCCO)=C(C)C1=O,Potency,[1],inactive
same,Potency,[2],inactive
same,Potency,[3],inactive
CCCCCCCCCCCCCCCCC(C(=O)O)C(O)(CC(=O)O)C(=O)O (centres undefined),Potency,[1],inactive
same,Potency,[2],inactive
same,Potency,[3],inactive
O=C(OCc1ccccc1)c1ccc(O)cc1,Potency,[1],inactive
same,Potency,[2],inactive
same,Potency,[3],inactive
CC(=O)OCC(=O)Nc1cc(C#N)cc(NC(=O)COC(C)=O)c1Cl,Potency,[1],inactive
same,Potency,[2],inactive
same,Potency,[3],inactive
CC(Oc1c(Cl)cccc1Cl)C1=NCCN1 (centres undefined),Potency,[1],inactive
same,Potency,[2],inactive
same,Potency,[3],inactive
